Assay results as given in PubChem BioAssay AID1159580 (chemical genetic matrix, 2015).
Values joined by “and” are separate entries in the source; they are usually repeats but may differ in a detail not shown here. Equal values may be shown once. Among all 5,500 compounds or so, about 2,000 (36%) were called active. About 18% were inconclusive and are not listed. No stated cut-off is given here; in the data, active means normalized growth mostly below about 0.91 (no sharp cut-off); inconclusive means no clear call, values can overlap the other calls; inactive means mostly above about 0.92. This is one part of the list.

Test: chemical genetic growth profiling, strain panel (AID 1159580);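 further: tested at 20 µM; growth read once vehicle control cultures reached saturation at 30 °C; 1 = growth at the plate median or of vehicle wells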
Conditions: S. cerevisiae deletion strains, growth OD
[1] = locus YAL040C, strain CLN3, stronger effect = lower value
[2] = locus YER002W, strain NOP16, stronger effect = lower value
[3] = locus YNL175C, strain NOP13, stronger effect = lower value
[4] = locus YNL224C, strain SQS1, stronger effect = lower value
[5] = locus YOR083W, strain WHI5 (second series), stronger effect = lower value
[6] = locus YPL241C, strain CIN2, stronger effect = lower value
[7] = locus YMR263W, strain SAP30, stronger effect = lower value
[8] = locus YMR307W, strain GAS1, stronger effect = lower value
[9] = locus YNL322C, strain KRE1, stronger effect = lower value

Measured: normalized growth

CN1C(=O)CCC1c1cccnc1 (stereo not drawn)
inactive: locus YAL013W, strain DEP1, stronger effect = lower value 1.02 | [1] 1.02 | [2] 1 | locus YJR075W, strain HOC1, stronger effect = lower value 1.01 | [3] 0.999 | [4] 1.01 | [5] 1.02 | [6] 1.01

CN1C(=O)CC[C@H]1c1cccnc1
inactive: locus YBR021W, strain FUR4, stronger effect = lower value 1 | locus YBR229C, strain ROT2, stronger effect = lower value 1 | locus YCL029C, strain bik1, stronger effect = lower value 1.02 | locus YDL035C, strain GPR1, stronger effect = lower value 1.02 | locus YDL074C, strain BRE1, stronger effect = lower value 1.04 | locus YDL101C, strain DUN1, stronger effect = lower value 1.01 | locus YDL134C, strain PPH21, stronger effect = lower value 1 | locus YDL185W, strain tfp1, stronger effect = lower value 1.03 | locus YDL192W, strain arf1, stronger effect = lower value 1.01 | locus YDR101C, strain arx1, stronger effect = lower value 1.05 | locus YDR150W, strain NUM1, stronger effect = lower value 0.992 | locus YDR162C, strain NBP2, stronger effect = lower value 1.01 | locus YDR318W, strain mcm21, stronger effect = lower value 1.02 | locus YDR388W, stronger effect = lower value 1.02 | locus YDR502C, strain sam2, stronger effect = lower value 1.04 | locus YEL061C, strain CIN8, stronger effect = lower value 0.993 | locus YER110C, stronger effect = lower value 1.03 | locus YER155C, strain BEM2, stronger effect = lower value 0.992 | locus YER167W, strain BCK2, stronger effect = lower value 0.997 | locus YGL078C, strain dbp3, stronger effect = lower value 1.03 | locus YGL086W, strain mad1, stronger effect = lower value 1.03 | locus YGL248W, strain PDE1, stronger effect = lower value 1.02 | locus YGR135W, strain pre9, stronger effect = lower value 1.01 | locus YGR229C, strain SMI1, stronger effect = lower value 1.01 | locus YGR252W, strain gcn5, stronger effect = lower value 1.11 | locus YHR030C, strain SLT2, stronger effect = lower value 0.997 and 1.05 | locus YHR079C, strain IRE1 (second series), stronger effect = lower value 1.03 | locus YHR079C, strain IRE1, stronger effect = lower value 1.04 | locus YHR094C, strain hxt1, stronger effect = lower value 1.01 | locus YHR129C, strain ARP1, stronger effect = lower value 0.993 | locus YHR200W, strain rpn10, stronger effect = lower value 1.01 | locus YIL066C, strain RNR3, stronger effect = lower value 1.01 | locus YIL073C, strain SPO22, stronger effect = lower value 1.07 | locus YIL125W, strain kgd1, stronger effect = lower value 1.02 | locus YIR030C, strain dcg1, stronger effect = lower value 1.02 | locus YJL095W, strain BCK1, stronger effect = lower value 1.01 and 1.02 | locus YJL134W, strain LCB3, stronger effect = lower value 0.996 | locus YJL168C, strain set2, stronger effect = lower value 1 | locus YJL187C, strain SWE1 (second series), stronger effect = lower value 1.01 | locus YJR043C, strain POL32, stronger effect = lower value 1.02 | locus YJR066W, strain TOR1, stronger effect = lower value 0.992 | locus YKL009W, strain mrt4, stronger effect = lower value 1.03 | locus YKL068W, stronger effect = lower value 1.01 | locus YKL085W, strain MDH1 (second series), stronger effect = lower value 1.01 | locus YKL085W, strain MDH1, stronger effect = lower value 1.01 | locus YKL190W, strain CNB1, stronger effect = lower value 1 | locus YKR001C, strain vps1, stronger effect = lower value 1.03 | locus YLR039C, strain RIC1, stronger effect = lower value 1.02 | locus YLR058C, strain SHM2, stronger effect = lower value 1 | locus YLR102C, strain apc9, stronger effect = lower value 1.02 | locus YLR113W, strain HOG1, stronger effect = lower value 1.06 | locus YLR262C, strain YPT6, stronger effect = lower value 1.04 | locus YLR268W, strain sec22, stronger effect = lower value 1.03 | locus YLR330W, strain CHS5, stronger effect = lower value 0.999 | locus YLR342W, strain FKS1 (second series), stronger effect = lower value 1.01 | locus YLR371W, strain rom2, stronger effect = lower value 0.983 | locus YLR418C, strain cdc73, stronger effect = lower value 1.03 | locus YML016C, strain PPZ1, stronger effect = lower value 0.993 | locus YML032C, strain rad52, stronger effect = lower value 1.02 | locus YML124C, strain tub3, stronger effect = lower value 1.01 | locus YMR078C, strain ctf18, stronger effect = lower value 1.02 | locus YMR223W, strain ubp8, stronger effect = lower value 1.01 | [7] 1 | [8] 0.998 | locus YNL067W, strain RPL9B, stronger effect = lower value 1.01 | locus YNL183C, strain NPR1, stronger effect = lower value 0.992 | locus YNL233W, strain BNI4, stronger effect = lower value 1.01 | locus YNL250W, strain rad50, stronger effect = lower value 1.02 | locus YNL271C, strain bni1, stronger effect = lower value 1.02 | locus YNL298W, strain CLA4, stronger effect = lower value 1.04 | locus YNL307C, strain MCK1, stronger effect = lower value 1.03 | [9] 0.993 | locus YNR052C, strain pop2, stronger effect = lower value 1.02 | locus YOL006C, strain TOP1, stronger effect = lower value 1.04 | locus YOL012C, strain htz1 0.58 | locus YOL147C, strain pex11, stronger effect = lower value 1.04 | locus YOR061W, strain CKA2, stronger effect = lower value 1.01 | locus YOR069W, strain VPS5, stronger effect = lower value 0.997 | locus YOR136W, strain idh2, stronger effect = lower value 1.02 | locus YOR144C, strain elg1, stronger effect = lower value 1.01 | locus YOR184W, strain ser1, stronger effect = lower value 1.03 | locus YOR231W, strain MKK1, stronger effect = lower value 1.04 | locus YOR316C, strain cot1, stronger effect = lower value 1.04 | [6] 0.995 | locus YPL256C, strain CLN2, stronger effect = lower value 1.16 | locus YPR119W, strain clb2, stronger effect = lower value 1 | locus YPR141C, strain kar3, stronger effect = lower value 1 | locus YPR163C, strain tif3, stronger effect = lower value 1.06 | locus YPR167C, strain met16, stronger effect = lower value 1.01 | strain wtn01, stronger effect = lower value 1.04

CCC1(C2=NCCN2)Cc2ccccc2O1 (stereo not drawn)
inactive: locus YAL021C, strain ccr4, stronger effect = lower value 0.996 | locus YAL026C, strain drs2, stronger effect = lower value 1.01 | locus YAL030W, strain snc1, stronger effect = lower value 1.01 | [1] 1.07 | locus YBL061C, strain skt5, stronger effect = lower value 1 | locus YBR009C, strain hhf1, stronger effect = lower value 1.01 | locus YBR023C, strain chs3, stronger effect = lower value 1.01 | locus YBR171W, strain sec66, stronger effect = lower value 1.02 | locus YBR231C, strain swc5, stronger effect = lower value 0.998 | locus YBR279W, strain paf1, stronger effect = lower value 1.01 | locus YCL011C, strain gbp2, stronger effect = lower value 1.02 | locus YCL016C, strain dcc1, stronger effect = lower value 1 | locus YCL061C, strain MRC1 (second series), stronger effect = lower value 1.01 | locus YCL061C, strain MRC1, stronger effect = lower value 1 | locus YCL069W, strain vba3, stronger effect = lower value 1.01 | locus YCR088W, strain abp1, stronger effect = lower value 1.02 | locus YDL005C, strain med2, stronger effect = lower value 1 | locus YDL040C, strain nat1, stronger effect = lower value 1.01 | locus YDR001C, strain nth1, stronger effect = lower value 1.01 | locus YDR069C, strain doa4, stronger effect = lower value 1 | locus YDR137W, strain rgp1, stronger effect = lower value 1.01 | locus YDR159W, strain sac3, stronger effect = lower value 0.991 | locus YDR195W, strain ref2 0.967 | locus YDR297W, strain sur2, stronger effect = lower value 1 | locus YDR334W, strain swr1, stronger effect = lower value 1.01 | locus YDR335W, strain msn5, stronger effect = lower value 1.01 | locus YDR363W, strain ESC2, stronger effect = lower value 1.03 | locus YDR392W, strain spt3, stronger effect = lower value 0.818 | locus YEL003W, strain gim4, stronger effect = lower value 1.01 | locus YEL037C, strain rad23, stronger effect = lower value 1.01 | locus YEL061C, strain CIN8 (second series), stronger effect = lower value 1.01 | [2] 1.01 | locus YER015W, strain faa2, stronger effect = lower value 1 | locus YER016W, strain bim1, stronger effect = lower value 1.01 | locus YER111C, strain swi4, stronger effect = lower value 1.01 | locus YER155C, strain BEM2 (second series), stronger effect = lower value 0.973 | locus YFR010W, strain ubp6, stronger effect = lower value 1.01 | locus YGL167C, strain pmr1, stronger effect = lower value 1 | locus YGL173C, strain kem1, stronger effect = lower value 1.01 | locus YGL227W, strain vid30, stronger effect = lower value 1.01 | locus YGL240W, strain doc1, stronger effect = lower value 0.989 | locus YGL253W, strain hxk2, stronger effect = lower value 1.02 | locus YHR013C, strain ard1, stronger effect = lower value 0.964 | locus YHR027C, strain rpn1, stronger effect = lower value 1.01 | locus YHR142W, strain chs7, stronger effect = lower value 1.02 | locus YJL092W, strain hpr5, stronger effect = lower value 1.01 | locus YJL095W, strain BCK1 (second series), stronger effect = lower value 1.01 | locus YJL115W, strain asf1, stronger effect = lower value 1 | locus YJL129C, strain trk1, stronger effect = lower value 0.996 | locus YJL154C, strain vps35, stronger effect = lower value 1.01 | locus YJL164C, strain tpk1, stronger effect = lower value 0.995 | locus YJL166W, strain qcr8, stronger effect = lower value 1 | locus YJL187C, strain SWE1, stronger effect = lower value 1.01 | locus YKL160W, strain elf1, stronger effect = lower value 0.99 | locus YKR026C, strain gcn3, stronger effect = lower value 1.02 | locus YKR091W, strain srl3, stronger effect = lower value 1 | locus YLL001W, strain dnm1, stronger effect = lower value 1.01 | locus YLL026W, stronger effect = lower value 1 | locus YLL041C, strain sdh2, stronger effect = lower value 1.01 | locus YLR027C, strain aat2, stronger effect = lower value 1.01 | locus YLR221C, strain rsa3, stronger effect = lower value 1.01 | locus YLR258W, strain gsy2, stronger effect = lower value 1 | locus YLR262C, strain YPT6 (second series), stronger effect = lower value 0.995 | locus YLR320W, strain mms22, stronger effect = lower value 1 | locus YLR342W, strain FKS1, stronger effect = lower value 1 | locus YLR357W, strain rsc2, stronger effect = lower value 1.01 | locus YLR370C, strain arc18, stronger effect = lower value 1.01 | locus YLR384C, strain iki3, stronger effect = lower value 1.01 | locus YML120C, strain ndi1, stronger effect = lower value 1.01 | locus YMR058W, strain fet3, stronger effect = lower value 1.01 | locus YMR125W, strain sto1, stronger effect = lower value 1.01 | locus YMR129W, stronger effect = lower value 1 | locus YMR205C, strain PFK2, stronger effect = lower value 1 | locus YMR231W, strain pep5, stronger effect = lower value 1 | [7] 1.01 | [8] 1.03 | locus YNL071W, strain lat1, stronger effect = lower value 1.01 | locus YNL153C, strain GIM3, stronger effect = lower value 0.99 | [3] 1.01 | locus YNL197C, strain WHI3, stronger effect = lower value 1.01 | locus YNL209W, strain ssb2, stronger effect = lower value 1 | [4] 1.01 | locus YNL248C, strain rpa49, stronger effect = lower value 1 | locus YNL322C, strain KRE1 (second series), stronger effect = lower value 1 | [9] 1.01 | locus YNR049C, strain mso1, stronger effect = lower value 1.01 | locus YOR001W, strain rrp6, stronger effect = lower value 1 | locus YOR070C, strain gyp1, stronger effect = lower value 1.01 | locus YOR080W, strain dia2, stronger effect = lower value 0.994 | [5] 1 | locus YOR083W, strain WHI5, stronger effect = lower value 0.994 | locus YOR106W, strain vam3, stronger effect = lower value 1.01 | locus YOR265W, strain rbl2, stronger effect = lower value 1.01 | locus YOR270C, strain vph1, stronger effect = lower value 1.03 | locus YOR290C, strain snf2, stronger effect = lower value 0.965 | locus YPL051W, strain arl3, stronger effect = lower value 1 | locus YPL078C, strain atp4, stronger effect = lower value 1 | locus YPL106C, strain sse1, stronger effect = lower value 0.984 | locus YPL240C, strain hsp82, stronger effect = lower value 0.991 | [6] 1.01
